SMILES strings stand for the structures. Results filed as inconclusive are left out. Calls of active or inactive are those of the source. How the source made its calls: active means hit-call score of the fitted dose curve at least 0.9, where 1 is the maximum; inconclusive means response in the unintended direction; inactive means score below 0.9.

The target in experiment [1] is human Peroxisome Proliferator-activated Receptor alpha (PPARa), PPARA (gene 5465) (UniProt Q07869). As to the kind of experiment: ATG_PPARa_TRANS: Attagene TRANS-FACTORIAL HepG2 Assay for human Peroxisome Proliferator-activated Receptor alpha (PPARa) (AID 2283001). An outline of the steps:
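Read-out is fluorescence of reporter cDNA fragments resolved by capillary electrophoresis after RT-PCR. Human HepG2 liver cells carried transfected PPARa-Gal4 chimera and GAL4-UAS reporter units, treated 24 h; activity scored as increase over DMSO.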

In experiment [2] the target is Peroxisome proliferator-activated receptor gamma (Homo sapiens) (UniProt P37231). As to the kind of experiment: ATG_PPARg_TRANS: Attagene TRANS-FACTORIAL HepG2 Assay for human Peroxisome Proliferator-activated Receptor-gamma (PPARg) (AID 2283007). An outline of the steps:
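Endpoint reflects upward reporter mRNA change versus DMSO controls. Setup: transiently transfected HepG2, GAL4-UAS reporters driven by chimeric NR-Gal4, 24 h incubation, RT-PCR with capillary electrophoresis read-out.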

Experiment [3] addresses Nuclear receptor subfamily 1 group I member 2 (Homo sapiens) (UniProt O75469). As to the kind of experiment: ATG_PXR_TRANS: Attagene TRANS-FACTORIAL HepG2 Assay for human Pregnane X Receptor (PXR) (AID 2283008). An outline of the steps:
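Fluorescence intensity of FAM-labelled, HpaI-digested reporter amplicons, separated by capillary electrophoresis, quantifies induction. HepG2 cells with PXR-Gal4 trans-reporter system were exposed 24 h; DMSO defines baseline.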

Experiment [4] concerns the target human Peroxisome Proliferator-activated Receptor delta (PPARd), PPARD (gene 5467) (UniProt Q03181). The experiment can be described thus: ATG_PPARd_TRANS: Attagene TRANS-FACTORIAL HepG2 Assay for human Peroxisome Proliferator-activated Receptor delta (PPARd) (AID 2283002). An outline of the steps:
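Cell-based TRANS reporter: HepG2, transient MRTU transfection, 24 h exposure. Readout = reporter mRNA (RT-PCR/CE, 6-FAM). Gain-of-signal fit vs DMSO control.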

Experiment [5] concerns the target human Retinoic Acid Receptor gamma (RARg), RARG (gene 5916) (UniProt P13631). The experiment can be described thus: ATG_RARg_TRANS: Attagene TRANS-FACTORIAL HepG2 Assay for human Retinoic Acid Receptor gamma (RARg) (AID 2283009). The procedure, abridged: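 HepG2 transiently transfected with GAL4-UAS reporter units and chimeric NR-Gal4 constructs; 24 h compound exposure. Reporter mRNA quantified by RT-PCR, FAM labeling, HpaI digestion and capillary electrophoresis; gain-of-signal versus DMSO.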

Sequence of human Peroxisome Proliferator-activated Receptor alpha (PPARa), PPARA (gene 5465) (Q07869 whole entry, looked up, the tested form may be a part): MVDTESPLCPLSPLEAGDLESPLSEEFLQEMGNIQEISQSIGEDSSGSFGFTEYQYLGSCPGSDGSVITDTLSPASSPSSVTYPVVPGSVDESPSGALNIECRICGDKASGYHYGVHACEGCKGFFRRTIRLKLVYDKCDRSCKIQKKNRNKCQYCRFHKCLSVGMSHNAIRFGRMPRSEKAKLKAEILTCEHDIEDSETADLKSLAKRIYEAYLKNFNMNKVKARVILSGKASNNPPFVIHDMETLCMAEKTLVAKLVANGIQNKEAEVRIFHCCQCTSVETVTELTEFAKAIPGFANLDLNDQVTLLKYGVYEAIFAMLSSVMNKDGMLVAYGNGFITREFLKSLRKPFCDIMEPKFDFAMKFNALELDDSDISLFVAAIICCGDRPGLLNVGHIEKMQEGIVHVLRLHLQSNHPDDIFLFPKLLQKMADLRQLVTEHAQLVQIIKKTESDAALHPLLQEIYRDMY
Sequence of Nuclear receptor subfamily 1 group I member 2 (Homo sapiens) (O75469 whole entry, looked up, the tested form may be a part): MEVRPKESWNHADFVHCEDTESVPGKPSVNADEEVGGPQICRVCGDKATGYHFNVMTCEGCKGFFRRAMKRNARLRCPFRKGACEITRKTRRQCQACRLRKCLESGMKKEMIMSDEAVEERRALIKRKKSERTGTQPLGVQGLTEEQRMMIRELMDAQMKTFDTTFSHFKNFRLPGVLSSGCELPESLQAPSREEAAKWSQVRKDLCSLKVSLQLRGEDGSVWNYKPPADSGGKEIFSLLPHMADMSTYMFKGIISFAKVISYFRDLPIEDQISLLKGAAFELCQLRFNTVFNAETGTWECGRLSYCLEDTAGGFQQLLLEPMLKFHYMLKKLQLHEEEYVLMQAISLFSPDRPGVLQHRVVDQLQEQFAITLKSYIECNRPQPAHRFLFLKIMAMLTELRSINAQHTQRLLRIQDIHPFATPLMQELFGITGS
Sequence of Peroxisome proliferator-activated receptor gamma (Homo sapiens) (P37231 whole entry, looked up, the tested form may be a part): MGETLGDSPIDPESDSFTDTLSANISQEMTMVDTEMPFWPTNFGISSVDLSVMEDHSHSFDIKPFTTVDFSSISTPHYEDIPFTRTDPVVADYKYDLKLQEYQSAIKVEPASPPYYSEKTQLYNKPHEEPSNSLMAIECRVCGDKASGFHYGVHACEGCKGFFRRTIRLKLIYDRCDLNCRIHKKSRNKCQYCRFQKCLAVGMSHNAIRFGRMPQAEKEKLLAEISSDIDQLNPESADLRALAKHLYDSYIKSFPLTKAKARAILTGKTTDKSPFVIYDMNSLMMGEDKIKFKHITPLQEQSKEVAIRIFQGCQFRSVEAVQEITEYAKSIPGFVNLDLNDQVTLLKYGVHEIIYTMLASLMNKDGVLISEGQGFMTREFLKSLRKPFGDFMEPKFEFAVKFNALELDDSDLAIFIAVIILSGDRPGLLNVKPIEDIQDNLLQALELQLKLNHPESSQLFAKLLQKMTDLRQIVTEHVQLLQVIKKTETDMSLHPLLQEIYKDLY
Sequence of human Retinoic Acid Receptor gamma (RARg), RARG (gene 5916) (P13631 whole entry, looked up, the tested form may be a part): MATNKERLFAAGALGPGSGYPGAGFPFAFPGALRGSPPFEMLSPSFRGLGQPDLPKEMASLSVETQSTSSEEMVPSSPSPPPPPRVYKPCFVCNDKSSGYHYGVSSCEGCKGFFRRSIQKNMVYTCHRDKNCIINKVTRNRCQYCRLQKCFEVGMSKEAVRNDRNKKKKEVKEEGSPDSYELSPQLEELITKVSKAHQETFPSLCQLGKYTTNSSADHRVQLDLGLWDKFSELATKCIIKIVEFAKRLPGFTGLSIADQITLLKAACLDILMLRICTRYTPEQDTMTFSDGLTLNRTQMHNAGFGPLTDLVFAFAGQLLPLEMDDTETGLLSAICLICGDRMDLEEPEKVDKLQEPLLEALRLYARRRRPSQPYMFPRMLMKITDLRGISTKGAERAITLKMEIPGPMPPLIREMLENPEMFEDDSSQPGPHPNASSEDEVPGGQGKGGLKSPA
Sequence of human Peroxisome Proliferator-activated Receptor delta (PPARd), PPARD (gene 5467) (Q03181 whole entry, looked up): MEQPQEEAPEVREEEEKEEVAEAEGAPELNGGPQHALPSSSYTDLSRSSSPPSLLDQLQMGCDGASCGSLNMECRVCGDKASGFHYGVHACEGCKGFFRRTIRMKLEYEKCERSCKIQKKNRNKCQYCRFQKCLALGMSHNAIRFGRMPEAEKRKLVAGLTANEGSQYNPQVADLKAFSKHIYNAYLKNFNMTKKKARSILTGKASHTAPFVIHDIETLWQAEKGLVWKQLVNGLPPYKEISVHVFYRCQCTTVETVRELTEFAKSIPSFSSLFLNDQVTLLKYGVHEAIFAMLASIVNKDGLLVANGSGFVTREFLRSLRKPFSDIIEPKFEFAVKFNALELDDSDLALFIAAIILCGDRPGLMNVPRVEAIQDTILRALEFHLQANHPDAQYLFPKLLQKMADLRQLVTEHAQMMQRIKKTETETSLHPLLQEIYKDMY

`CC(=O)c1ccccc1O`: the outcome in experiment [1], in experiment [2] and in experiment [3] was inactive.
Turning to `O=C(C=Cc1ccccc1)OCCc1ccccc1`, the compound was classed as inactive in experiment [1] and in experiment [3]. Moreover, the AC50 in experiment [2] is 3.05 µM (active).
As for `CCc1occc(=O)c1O`, the result in experiment [4] was inactive.
Turning to `CCCCCCCC(=O)OCC`, the call in experiment [1], in experiment [2] and in experiment [3] was inactive.
In the case of `C=CC(=O)OCCCCCCCCCC`, the result in experiment [1] and in experiment [3] was inactive. Further, the AC50 in experiment [2] is 3.15 µM (active).
`CC(C)CCOCc1ccccc1`: the result in experiment [1], in experiment [2] and in experiment [3] was inactive.
For the compound `CCC(C)(O)CCCC(C)C` (stereo unspecified), the outcome in experiment [1], in experiment [2] and in experiment [3] was inactive.
With `CCOC(=O)OC(=O)OCC`, the compound was called inactive in experiment [1], in experiment [3] and in experiment [5].
Turning to `C=C(C)C1CC=C(C)CC1` (stereo unspecified), the compound was called inactive in experiment [1], in experiment [3] and in experiment [5].
For `C=CCCCCCCCCO`, the result in experiment [1], in experiment [2] and in experiment [3] was inactive.
`COC(=O)CC(C)CCC=C(C)C` (stereo unspecified): the result in experiment [1], in experiment [2] and in experiment [3] was inactive.

The term AC50 denotes the concentration giving half of the maximal activity seen.
